Data published in PubChem BioAssay AID504773 (Broad Institute, 2011).
Potency and affinity values are given separately.

biological target: Golgi-associated PDZ and coiled-coil motif-containing protein (Homo sapiens) (UniProt Q9HD26); experiment: CAL PDZ peptide-binding inhibitors, dose response, biochemical, fluorescence polarization, Cerulean-tagged CAL PDZ, cherry-picks (AID 504773); conditions: 1 h; series mostly up to 50 µM; activity change, negative = inhibition: at the top concentration;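 also: 0% = DMSO neutral wells and -100% = excess unlabeled competitor peptide wells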

Activity change, negative = inhibition, inactive:
O=C(NCC(=O)N1CCC(N2CCCCC2)CC1)C1CCCCC1 7.41%
CN(C)C1(CNC(=O)C2CCC(=O)N(CCc3ccc(Cl)cc3)C2)CCCCC1 (stereo not given) 7.75%
O=C(NNC(=O)c1c(F)cccc1F)c1sccc1-n1cccc1 12.1%
COc1ccc(/C=C/C(=O)Nc2ccc3nc4n(c(=O)c3c2)CCCC4)cc1OC -58.9%
CCc1noc(C)c1C(=O)N1CCCC(CCC(=O)NCc2ccc(F)c(F)c2)C1 (stereo not given) 0.002%
Cc1cccc(NC(=O)Cn2cnc3c(oc4ccccc43)c2=O)c1C 14.4%
CC1CCCN(C(=O)Cc2cccc3ccccc23)C1 (stereo not given) 9.32%
COc1ccc(S(=O)(=O)N2CCOCC2)cc1NC(=O)CN1CCCCCC1 4.33%
COc1cc(S(=O)(=O)n2nc(C)cc2C)ccc1Cl -59%
COc1ccc(Br)c(C(=O)NC2CCCC2)c1 18.1%
CC(=O)Nc1sc2c(c1C(c1ccccn1)N1CCN(C)CC1)CCCC2 (stereo not given) 24.4%
COc1ccc(OC)c(NC(=O)CS(=O)(=O)Cc2ccccc2)c1 8.81%
O=C(NNS(=O)(=O)c1ccc(Cl)cc1)c1cccs1 20.6%
O=C(NC(=S)NCCCN1CCOCC1)c1ccc(Br)cc1 23.6%
COCCN(C(=S)Nc1ccccc1OC)C1CCN(C(C)C)CC1 7.01%
O=C(Nc1cccc(F)c1)c1ccco1 20.3%
COc1ccc(C(=O)Nc2nccs2)cc1 19.6%
COc1cc(C(=O)NC(C)CCc2ccccc2)cc(OC)c1OC (stereo not given) 22.9%
CCn1c(=O)c(C(C)=O)c(O)c2ccccc21 7.91%
Cc1cc(C)c(OCC(=O)OC(C)C(=O)NC2CC2)c(C)c1 (stereo not given) 5.58%
